Reference: PubChem BioAssay AID1159580 (chemical genetic matrix, 2015)
About 2,000 (36%) of roughly 5,500 compounds were called active. Inconclusive results (about 18%) are left out. No stated cut-off is given here; in the data, active means normalized growth mostly below about 0.91 (no sharp cut-off); inconclusive means no clear call, values can overlap the other calls; inactive means mostly above about 0.92. Some of the results follow.

Assay: chemical genetic growth profiling, strain panel (AID 1159580);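 further: tested at 20 µM; growth read once vehicle control cultures reached saturation at 30 °C; 1 = growth at the plate median or of vehicle wells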
Settings: S. cerevisiae deletion strains, growth OD

Measured: normalized growth

O=S(=O)(Nc1ccccc1Oc1ccccc1)c1ccc(-c2ccno2)s1
active: locus YLR113W, strain HOG1, stronger effect = lower value 0.769
inactive: locus YAR019C, strain CDC15, stronger effect = lower value 0.974 | locus YBL105C, strain PKC1, stronger effect = lower value 0.961 | locus YBR135W, strain CKS1, stronger effect = lower value 0.966 | locus YBR136W, strain MEC1, stronger effect = lower value 0.968 | locus YBR160W, strain CDC28, stronger effect = lower value 0.961 | locus YDL017W, strain CDC7, stronger effect = lower value 0.969 | locus YDL028C, strain MPS1, stronger effect = lower value 0.965 | locus YDL101C, strain DUN1, stronger effect = lower value 0.968 | locus YDL108W, strain KIN28, stronger effect = lower value 0.972 | locus YDL132W, strain cdc53, stronger effect = lower value 0.964 | locus YDL214C, strain PRR2, stronger effect = lower value 0.916 | locus YDR052C, strain DBF4, stronger effect = lower value 0.978 | locus YDR054C, strain cdc34, stronger effect = lower value 0.965 | locus YDR226W, strain ADK1, stronger effect = lower value 0.968 | locus YDR477W, strain SNF1, stronger effect = lower value 0.943 | locus YER123W, strain YCK3, stronger effect = lower value 0.911 | locus YER133W, strain GLC7, stronger effect = lower value 0.964 | locus YFL009W, strain cdc4, stronger effect = lower value 0.96 | locus YFL029C, strain CAK1, stronger effect = lower value 0.96 | locus YFR003C, strain YPI1, stronger effect = lower value 0.969 | locus YFR019W, strain FAB1, stronger effect = lower value 0.97 | locus YFR028C, strain CDC14, stronger effect = lower value 0.963 | locus YGR040W, strain KSS1, stronger effect = lower value 0.929 | locus YGR052W, strain FMP48, stronger effect = lower value 0.976 | locus YGR092W, strain DBF2, stronger effect = lower value 0.916 | locus YHR030C, strain SLT2, stronger effect = lower value 0.961 | locus YHR079C, strain IRE1, stronger effect = lower value 0.954 | locus YHR082C, strain KSP1, stronger effect = lower value 0.98 | locus YHR205W, strain SCH9, stronger effect = lower value 0.933 | locus YIL147C, strain SLN1, stronger effect = lower value 0.969 | locus YJL095W, strain BCK1, stronger effect = lower value 0.962 | locus YJL128C, strain PBS2, stronger effect = lower value 0.953 | locus YJL157C, strain FAR1, stronger effect = lower value 0.924 | locus YJR016C, strain ILV3, stronger effect = lower value 0.964 | locus YJR066W, strain TOR1 (second series), stronger effect = lower value 0.919 | locus YJR066W, strain TOR1, stronger effect = lower value 1 | locus YKL048C, strain ELM1, stronger effect = lower value 0.932 | locus YKL067W, strain YNK1, stronger effect = lower value 0.941 | locus YKL101W, strain HSL1, stronger effect = lower value 0.893 | locus YKL193C, strain SDS22, stronger effect = lower value 0.962 | locus YKL203C, strain TOR2, stronger effect = lower value 0.982 | locus YLR133W, strain CKI1, stronger effect = lower value 0.914 | locus YLR403W, strain SFP1, stronger effect = lower value 0.891 | locus YML070W, strain DAK1, stronger effect = lower value 0.906 | locus YMR001C, strain CDC5, stronger effect = lower value 0.968 | locus YMR205C, strain PFK2 (second series), stronger effect = lower value 0.948 | locus YMR277W, strain FCP1, stronger effect = lower value 0.965 | locus YNL006W, strain LST8, stronger effect = lower value 0.973 | locus YNL020C, strain ARK1, stronger effect = lower value 0.924 | locus YNL161W, strain CBK1, stronger effect = lower value 0.968 | locus YNL183C, strain NPR1, stronger effect = lower value 0.954 | locus YNL207W, strain RIO2, stronger effect = lower value 0.966 | locus YNL222W, strain SSU72, stronger effect = lower value 0.961 | locus YNL307C, strain MCK1 (second series), stronger effect = lower value 0.932 | locus YOL078W, strain AVO1, stronger effect = lower value 0.963 | locus YOL136C, strain PFK27, stronger effect = lower value 0.908 | locus YOR061W, strain CKA2, stronger effect = lower value 0.921 | locus YOR119C, strain RIO1, stronger effect = lower value 0.995 | locus YOR231W, strain MKK1, stronger effect = lower value 0.888 | locus YOR329C, strain SCD5, stronger effect = lower value 0.968 | locus YPL031C, strain PHO85, stronger effect = lower value 0.944 | locus YPL153C, strain RAD53, stronger effect = lower value 0.93 | locus YPL204W, strain HRR25, stronger effect = lower value 0.927 | locus YPL209C, strain IPL1, stronger effect = lower value 0.965 | locus YPL256C, strain CLN2, stronger effect = lower value 0.873 | locus YPR025C, strain CCL1, stronger effect = lower value 0.971 | locus YPR106W, strain ISR1, stronger effect = lower value 0.946 | locus YPR111W, strain DBF20, stronger effect = lower value 0.929 | strain NNK1, stronger effect = lower value 0.948 | strain TSCII, stronger effect = lower value 0.967

NCCNS(=O)(=O)c1cccc2cnccc12
inactive: locus YAL040C, strain CLN3, stronger effect = lower value 1.02 | locus YCL061C, strain MRC1 (second series), stronger effect = lower value 1.01 | locus YDR363W, strain ESC2, stronger effect = lower value 0.973 | locus YER002W, strain NOP16, stronger effect = lower value 0.988 | locus YGR078C, strain PAC10, stronger effect = lower value 0.968 | locus YGR229C, strain SMI1, stronger effect = lower value 0.972 | locus YNL128W, strain TEP1, stronger effect = lower value 0.986 | locus YNL153C, strain GIM3, stronger effect = lower value 1.05 | locus YNL175C, strain NOP13, stronger effect = lower value 0.958 | locus YNL197C, strain WHI3, stronger effect = lower value 0.917 | locus YNL224C, strain SQS1, stronger effect = lower value 0.98 | locus YNL322C, strain KRE1, stronger effect = lower value 0.98 | locus YOR083W, strain WHI5 (second series), stronger effect = lower value 0.923 | locus YPL241C, strain CIN2, stronger effect = lower value 0.998
